Screens as filed in PubChem.
Shown are actives, neighbours in structure and some others; about 3.3% of the full set was active somewhere.
RE007 growth inh: less growth of the S. pombe RE007 Vpr strain; Potency, µM (top dose mostly 92.2 µM), for the others: at the top dose activity change, negative = less growth, most hits filed as inhibitors; S. pombe RE007 Vpr strain, BacTiter-Glo ATP luminescence, 24 h; hit rate 0.21% among 360,000; active = well fitted falling curve with a large enough effect; inconclusive = small, poorly fitted or top-dose-only effect; inactive = no such curve, though single readings can be large or run the other way; note: % is set by controls: 0 for no effect and ±100 for the full control effect; nearly all actives have a fitted effect of over 50% in size
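Fission yeast RE007 carrying one integrated HIV-1 vpr copy, seeded at OD 0.01 in PMG+AL medium with 23 nL pinned compound. Grown 24 h at 30 degrees; viability read by BacTiter-Glo luminescence after 5 min.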
Sm TGR inh: S. mansoni TGR enzyme inhibition; Potency, µM (doses to about 114 µM), without a hit: at the top dose activity change, negative = inhibition, actives largely listed as inhibitors; hit rate 3% among 360,000; purified TGR, DTNB reduction, TNB absorbance 405 nm; Q962Y6; note: % is set by controls: 0 for no effect and ±100 for the full control effect; nearly all actives have a fitted effect of over 60% in size
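TGR 20 nM + NADPH 100 uM (dispensed conc.), cpd preinc 15 min RT; start with NADPH (500 uM addition) then DTNB (15 mM addition). Kinetic TNB absorbance, 405 nm filter. Four-parameter Hill fit across titration.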
SARS PLpro yeast: blocks SARS-CoV papain-like protease in a yeast assay | hit rate 0.19% among 330,000 | Potency, µM (titrated, usually from 32.9 µM), for inactives: top-dose activity, positive = growth rescue, hits mostly activators | AID 485353 | S. cerevisiae expressing SARS-CoV PLpro, growth rescue; calls by dose curve; note: 0% is about no effect; nearly all actives have a fitted effect of over 55% in size
TbPYK inhibitor: inhibitors of Trypanosoma brucei pyruvate kinase; Q57TT1; TbPYK enzyme, Kinase-Glo Plus ATP luminescence, 45 min; Potency, µM (doses to about 76.8 µM), for the others: at the top dose activity, negative = inhibition, hits mostly inhibitors; hit rate 0.12% among 410,000; AID 624173; note: % is set by controls: 0 for no effect and ±100 for the full control effect; nearly all actives have a fitted effect of over 50% in size
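Enzyme and substrate buffer are dispensed first and compound is pin-transferred. ADP at 130 uM final then starts the reaction, which runs 45 min at room temperature. Detection reagent is added for 10 min before luminescence is imaged.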
NS1 function inh: inhibitors of influenza NS1 protein function | Potency, µM (highest dose often 46.1 µM), for the others: top-dose activity, positive = more growth | hit rate 0.4% among 270,000; calls by dose curve; note: actives are rising curves; nearly all actives have a fitted effect of over 50% in size
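OD600 was taken as the measure of yeast growth restored by compound in an NS1-expressing S. cerevisiae strain. Cells had been washed out of glucose medium and diluted 1:100 into galactose -URA medium, pH 6.0.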
LmPK inhibitor: LmPK (Leishmania mexicana) enzyme inhibition. purified LmPK, Kinase-Glo ATP luminescence, 1 h. Potency, µM (series often up to 57.5 µM), without a hit: at the highest dose activity change, negative = inhibition, actives largely listed as inhibitors. hit rate 0.37% among 290,000; note: % is set by controls: 0 for no effect and ±100 for the full control effect
Target sequence (Q27686 whole entry, looked up): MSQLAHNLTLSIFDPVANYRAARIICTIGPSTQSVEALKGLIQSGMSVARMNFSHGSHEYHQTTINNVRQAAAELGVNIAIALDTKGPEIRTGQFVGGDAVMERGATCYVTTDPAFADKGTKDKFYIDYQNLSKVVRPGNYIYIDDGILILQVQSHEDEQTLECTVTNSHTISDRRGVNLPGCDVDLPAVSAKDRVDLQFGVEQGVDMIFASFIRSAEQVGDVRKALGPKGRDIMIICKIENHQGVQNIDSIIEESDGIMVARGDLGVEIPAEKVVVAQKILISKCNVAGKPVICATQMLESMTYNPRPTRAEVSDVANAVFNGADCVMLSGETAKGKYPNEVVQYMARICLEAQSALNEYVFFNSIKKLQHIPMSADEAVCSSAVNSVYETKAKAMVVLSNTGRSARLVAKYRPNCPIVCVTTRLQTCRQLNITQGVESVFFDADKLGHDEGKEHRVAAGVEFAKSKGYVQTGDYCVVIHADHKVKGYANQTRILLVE
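0.1 nM LmPK, 0.5 mM PEP, 0.1 mM ADP; 50 mM imidazole pH 7.2, 7 mM MgCl2, 50 mM KCl; 1 h RT. Kinase-Glo luminescence readout, normalized to no-enzyme (full inhibition) and uninhibited wells.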
* marks the source's active call; other numbers are inactive results. Unless noted, calls come from the whole dose curve; as a rule, active = well fitted curve in the direction sought with a large enough effect; inconclusive = small, poorly fitted or top-dose-only effect, or another doubt; inactive = no such curve, though single readings can be large; an effect the other way counts as inactive or inconclusive. Potency is the fitted concentration of half-maximal effect.

For CC1CCCCC1n1c(-c2cccnc2)n[nH]c1=S (stereo unspecified) the results were RE007 growth inh 9%, Sm TGR inh -6%, SARS PLpro yeast 0%, TbPYK inhibitor 11µM*, NS1 function inh -5% and LmPK inhibitor 20µM*.
For Cc1ccc(N=c2c([N+](=O)[O-])nn(-c3ccccc3)n2O)c(C)c1 the results were RE007 growth inh 4%, Sm TGR inh 32µM*, SARS PLpro yeast -5%, TbPYK inhibitor -9%, NS1 function inh -47% and LmPK inhibitor -2%.
`Cc1c([N+](=O)[O-])c(C(=O)Nc2ccc3c(c2)OCCO3)nn1C` gave RE007 growth inh -9%, Sm TGR inh -24%, SARS PLpro yeast -8%, TbPYK inhibitor inconclusive, NS1 function inh 4% and LmPK inhibitor 14µM*.
For Cc1ccc(C)c(N2CCN(c3cc(C)nc4c(-c5ccc(Cl)cc5)c(C)nn34)CC2)c1 the results were Sm TGR inh 2% and TbPYK inhibitor 7%.
CCc1ccc(N2C(=O)NC(=O)/C(=C\c3cc(C)n(-c4cc(C(=O)O)cc(C(=O)O)c4)c3C)C2=O)cc1 was read as RE007 growth inh 10%, Sm TGR inh 8.9µM*, SARS PLpro yeast 2%, TbPYK inhibitor -16%, NS1 function inh 4% and LmPK inhibitor -8%.
Screening O=C(N/N=C/c1c(O)n(-c2ccccc2)c(=O)[nH]c1=O)c1ccncc1 returned RE007 growth inh -9%, Sm TGR inh 40µM*, SARS PLpro yeast -10%, TbPYK inhibitor 3%, NS1 function inh 18% and LmPK inhibitor -5%.
Screening CCOc1ccc(C(=O)Nc2cccc(-c3nc4cccnc4s3)c2C)cc1OCC returned Sm TGR inh -5% and TbPYK inhibitor -1%.
O=C(CCN1C(=O)/C(=C/c2ccc(Cl)cc2)SC1=S)Nc1cccc(C(=O)O)c1 was read as RE007 growth inh 9%, Sm TGR inh -7%, SARS PLpro yeast 0%, TbPYK inhibitor 1%, NS1 function inh 2% and LmPK inhibitor 0%.
Cc1ccsc1/C=N/n1c(-c2ccccc2)n[nH]c1=S was read as RE007 growth inh 7%, Sm TGR inh -4%, SARS PLpro yeast -15%, TbPYK inhibitor -23%, NS1 function inh 9% and LmPK inhibitor -11%.
For O=C(OCc1ccco1)c1ccc2c(c1)N(Cc1cccc(F)c1)C(=O)c1ccccc1S2 the results were Sm TGR inh -22% and TbPYK inhibitor -8%.
`Cc1ccc(C(=O)NCc2ccc(Cl)c(Cl)c2)o1` gave RE007 growth inh 25µM*, Sm TGR inh -13%, SARS PLpro yeast -6%, TbPYK inhibitor 1%, NS1 function inh -113% and LmPK inhibitor 3%.
`Cc1ccc2c(c1)c1c(c(=O)n(-c3ccccc3C)c(=O)n1Cc1cccc(F)c1)n2C` gave Sm TGR inh 0% and TbPYK inhibitor 4%.
For Cc1c(C(=O)NCc2cccc(Cl)c2)sc2ncnc(N(C)C3CCCCC3)c12 the results were Sm TGR inh 9% and TbPYK inhibitor -2%.
Screening CCOc1ccc(OCC)c(NC(=O)c2csc3c2CCCC3)c1 returned Sm TGR inh -1% and TbPYK inhibitor -3%.
Screening COc1ccc(-c2n[nH]c(=S)n2C2CCCCC2)cc1 returned RE007 growth inh 18%, Sm TGR inh 89µM*, SARS PLpro yeast 1%, TbPYK inhibitor inconclusive, NS1 function inh 5% and LmPK inhibitor 4.5µM*.
For COc1ccccc1C(c1c(O)cc(C)n(Cc2ccco2)c1=O)N1CCCCC1 (stereo unspecified) the results were Sm TGR inh 7.1µM* and TbPYK inhibitor 0%.
`CCC(=O)N1N=C(c2ccc(Cl)cc2)CC1c1ccco1` (stereo unspecified) gave RE007 growth inh -2%, Sm TGR inh -6%, SARS PLpro yeast 0%, TbPYK inhibitor -2%, NS1 function inh -2% and LmPK inhibitor 2%.
Screening COc1cc(OC)c(NC(=O)Cn2c(=O)nc(-c3ccccc3)c3ccccc32)cc1Cl returned Sm TGR inh -3% and TbPYK inhibitor 7%.
For N#Cc1cc(-c2ccccc2)nn1-c1ccccc1 the results were RE007 growth inh -20%, Sm TGR inh 0.63µM*, SARS PLpro yeast 12%, TbPYK inhibitor 14µM*, NS1 function inh -84% and LmPK inhibitor 25µM*.
CCCC(c1nnnn1CS(=O)(=O)c1ccc(C)cc1)N1CCN(C2CCCC2)CC1 (stereo unspecified) was read as RE007 growth inh 6%, Sm TGR inh 2%, SARS PLpro yeast -1%, TbPYK inhibitor -2%, NS1 function inh 10% and LmPK inhibitor -1%.
Screening Cc1cc(C)n2c(Nc3cccc(C(F)(F)F)c3)c(-c3ccsc3)nc2n1 returned Sm TGR inh 0% and TbPYK inhibitor -5%.
`O=C1N/C(=C/c2cccs2)C(=O)N1Cc1ccccc1F` gave RE007 growth inh 3%, Sm TGR inh 1%, SARS PLpro yeast -1%, TbPYK inhibitor -22%, NS1 function inh 5% and LmPK inhibitor -4%.
For O=C(Nc1nnc(C2CC2)s1)C1Cc2ccccc2CN1C(=O)c1ccco1 (stereo unspecified) the results were RE007 growth inh -14%, Sm TGR inh 13µM*, SARS PLpro yeast 1%, TbPYK inhibitor -25% and LmPK inhibitor 0%.
Cc1ccc(C(=O)O)cc1NC(=S)NC(=O)c1ccc(-c2ccc(Cl)cc2)o1 was read as RE007 growth inh 7%, Sm TGR inh 10µM*, SARS PLpro yeast 1%, TbPYK inhibitor 4%, NS1 function inh 6% and LmPK inhibitor 9%.
Screening S=C1SCN(C2CCCCCCCCCCC2)CN1C1CCCCCCCCCCC1 returned NS1 function inh -6%.
`CC(C)CN(CCCNC(=O)c1cc(-c2ccc(Br)s2)nc2ccccc12)CC(C)C` gave Sm TGR inh 2% and TbPYK inhibitor -2%.
COc1ccc(N2C(=O)/C(=C\c3ccco3)N=C2SCC(=O)NC(C)C)cc1Cl was read as RE007 growth inh 7%, Sm TGR inh 0%, SARS PLpro yeast -23%, TbPYK inhibitor 0%, NS1 function inh 23% and LmPK inhibitor -5%.
For COc1ccc(CCNc2oc(COc3ccc(F)cc3)nc2C#N)cc1 the results were RE007 growth inh -10%, Sm TGR inh -14%, SARS PLpro yeast -3%, TbPYK inhibitor 0%, NS1 function inh -111% and LmPK inhibitor 4%.
`c1ccc(C2Oc3ccccc3C3CC(c4cccs4)=NN32)cc1` (stereo unspecified) gave RE007 growth inh inconclusive, Sm TGR inh inconclusive, TbPYK inhibitor -4%, NS1 function inh -41% and LmPK inhibitor 0%.
COc1ccc2nc(Cl)c(C3CC(c4ccco4)=NN3C(=O)CCC(=O)O)cc2c1 (stereo unspecified) was read as RE007 growth inh 5%, Sm TGR inh inconclusive, SARS PLpro yeast 16%, TbPYK inhibitor -15%, NS1 function inh 10% and LmPK inhibitor 2%.
For CC1(C)CC(=O)C(C=Nc2ccccc2Sc2ccccc2)=C(O)C1 the results were RE007 growth inh 20µM*, Sm TGR inh -1%, SARS PLpro yeast 3%, TbPYK inhibitor -6%, NS1 function inh -6% and LmPK inhibitor 4%.
COc1cccc(CNC(=O)c2cc3n(n2)CCCN(Cc2ccc(C)cc2)C3=O)c1OC was read as Sm TGR inh 1% and TbPYK inhibitor -11%.
